From paper PMC6212790, “How bacterial xenogeneic silencer rok distinguishes foreign from self DNA in its resident genome” come the findings set out here.

The full ranking holds about 33,000 sequences; the median of “e-score” is about -0.038, and the highest 2% start at about 0.33. Shown is part of a subset that was picked to be rich in the highest values.

This assay deals with T1, GST-Rok-C97-191 (Bacillus subtilis subsp. subtilis str. …, UniProt O34857 97-191).
T1 sequence: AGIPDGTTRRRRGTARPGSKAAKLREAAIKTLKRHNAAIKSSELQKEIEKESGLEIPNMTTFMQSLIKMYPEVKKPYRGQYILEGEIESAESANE
As to the kind of experiment: protein binding microarray; Rok is a gene silencer of Bacillus subtilis; high values mean tight binding. As to conditions: protein: recombinant; tags: GST (pTH5325, pDEST15-Magic modified); dsDNA, one strand shown. A digest of the protocol: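 Each has a 25-mer constant primer and a 35-mer variable part from a de Bruijn sequence of order 10, covering every non-palindromic 8-mer at least 32 times (palindromic 16). Preference for each 8-mer is given as a rank-based, unitless enrichment score (E-score). Its range runs from 0.5 (most favored) to −0.5 (most disfavored).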
For CTATGTTA, the binding signal turned out to be 0.256 E-score.

With GTTAACTA, the binding signal is 0.376 E-score.

For AGTAGAAT, the binding signal was found to be 0.422 E-score.

As for AAACTAAA, the binding signal is 0.296 E-score.

On to AACCCCTA, for which the binding signal was -0.0905 E-score.

Consider AGAGCTAA, for which the binding signal was 0.148 E-score.

With AACCAAAA, the binding signal worked out at 0.0375 E-score.

As to ATTTTGAC, the binding signal is 0.235 E-score.

As to ATAATACG, the binding signal amounted to 0.344 E-score.

As to AAACAGCC, the binding signal is -0.174 E-score.

Turning to TAGAACTA, the binding signal turned out to be 0.368 E-score.

Turning to AAGTGGTC, the binding signal was -0.168 E-score.

Consider ACTAAATG, for which the binding signal was 0.226 E-score.

Turning to AGTACTAC, the binding signal was 0.35 E-score.

ATATATGG: the binding signal was determined as 0.279 E-score.

Consider CTGCCTTC, for which the binding signal amounted to -0.104 E-score.

CCTATTAC: the binding signal amounted to 0.247 E-score.

Regarding AGCTAATC, the binding signal is 0.102 E-score.

Regarding AGTAGTAA, the binding signal came out at 0.404 E-score.

For the sequence ACTACGAC, the binding signal was 0.0766 E-score.

With CTAATAAG, the binding signal is 0.127 E-score.

For the sequence AATTTAGT, the binding signal turned out to be 0.165 E-score.

On to GAAAAACA, for which the binding signal was 0.0708 E-score.

Turning to CATTCGAA, the binding signal was found to be 0.101 E-score.

As for AGAAGAAA, the binding signal amounted to 0.00841 E-score.

Consider AACCCACT, for which the binding signal stood at 0.0905 E-score.

Take ACATTCGA: the binding signal was 0.071 E-score.

On to CGGTAGAC, for which the binding signal is -0.0972 E-score.

CTATTACC: the binding signal amounted to 0.312 E-score.

As for ACCTGGCA, the binding signal is -0.0345 E-score.

As to AAAAAACA, the binding signal stood at 0.19 E-score.

Turning to CTAAGTTA, the binding signal worked out at 0.291 E-score.

On to AGCGGCCG, for which the binding signal was -0.112 E-score.

Consider ACCGGTAG, for which the binding signal worked out at 0.335 E-score.

For ACGAGCAG, the binding signal amounted to -0.19 E-score.

With CATTATGA, the binding signal is 0.0691 E-score.

As to AATACTAG, the binding signal stood at 0.34 E-score.

Turning to CAGGTCTC, the binding signal is -0.144 E-score.

Turning to AACAACTA, the binding signal was determined as 0.266 E-score.

CTAAGTAG: the binding signal is 0.275 E-score.

On to GAATTTAC, for which the binding signal came out at 0.282 E-score.

Take AATAGTAA: the binding signal is 0.338 E-score.

Consider ATAGTAAA, for which the binding signal worked out at 0.357 E-score.

CGCTAGAC: the binding signal was 0.00486 E-score.

Consider GCGGACGA, for which the binding signal worked out at -0.188 E-score.

Turning to ACTCTACT, the binding signal came to 0.273 E-score.

For the sequence CCTACCAG, the binding signal was 0.0329 E-score.

Turning to TAGTAACA, the binding signal was found to be 0.345 E-score.

For the sequence ACACGTGT, the binding signal came to 0.00499 E-score.

For CTCGAAAC, the binding signal worked out at 0.104 E-score.

CATGTAGA: the binding signal amounted to 0.327 E-score.

As to AACCTAAA, the binding signal was 0.0757 E-score.

ACTGACGG: the binding signal was -0.0188 E-score.

For AACTACTC, the binding signal turned out to be 0.363 E-score.

On to CAAATTTA, for which the binding signal was determined as 0.31 E-score.

AAATTATA: the binding signal was 0.389 E-score.

For ATGTAAAT, the binding signal was 0.373 E-score.

Consider CACTAGTA, for which the binding signal worked out at 0.253 E-score.

With CTACTTCA, the binding signal was 0.207 E-score.

Consider GAGAATGA, for which the binding signal came to 0.00699 E-score.

ATATAGTG: the binding signal turned out to be 0.253 E-score.

With GCTTCACA, the binding signal is -0.0519 E-score.

Take CAAAAGGG: the binding signal stood at -0.177 E-score.

On to AGATAGTA, for which the binding signal is 0.376 E-score.

Consider CACTACTA, for which the binding signal stood at 0.344 E-score.

Take ACATATGG: the binding signal was 0.132 E-score.

Turning to ATTAGTTG, the binding signal is 0.118 E-score.

On to AGCATTTG, for which the binding signal amounted to -0.0352 E-score.

Regarding GGATAGTA, the binding signal was 0.142 E-score.

In the case of ACTAGATA, the binding signal turned out to be 0.403 E-score.

As to GAACGACC, the binding signal came to -0.143 E-score.

Take AAATTTGA: the binding signal was determined as 0.0368 E-score.

For the sequence ACTATGTA, the binding signal came to 0.356 E-score.

ACGTTCAC: the binding signal came out at 0.0772 E-score.

Take ACGGAAGG: the binding signal was -0.162 E-score.

As to ACAAGGAG, the binding signal came to -0.167 E-score.

Turning to CGAAGCTA, the binding signal amounted to 0.0414 E-score.

Turning to AAATAGAC, the binding signal came to 0.0478 E-score.

On to AGTCTATC, for which the binding signal stood at -0.0937 E-score.

Take CTTAACTA: the binding signal is 0.273 E-score.

Consider GTAAATAC, for which the binding signal was 0.336 E-score.

As for GAACTATC, the binding signal was 0.261 E-score.

As for AAGTAATA, the binding signal is 0.29 E-score.

Regarding ACCCGCAA, the binding signal is -0.0817 E-score.

Consider AAAACTAG, for which the binding signal turned out to be 0.364 E-score.

Take CCACTATA: the binding signal came out at 0.219 E-score.

As to AACAGTAA, the binding signal was determined as 0.285 E-score.

Take CTCAATAA: the binding signal turned out to be 0.215 E-score.

On to TAATAATA, for which the binding signal was determined as 0.424 E-score.

For AGCGTGGA, the binding signal was 0.126 E-score.

GGGACAAA: the binding signal came out at -0.132 E-score.

As to AGTCGATC, the binding signal turned out to be -0.00304 E-score.

In the case of ATCTACAG, the binding signal is 0.309 E-score.

As for AGGTAATA, the binding signal was 0.328 E-score.

On to CGTCATAC, for which the binding signal is 0.0184 E-score.

For AGCTAGAA, the binding signal worked out at 0.322 E-score.

As for ATAGTATG, the binding signal is 0.316 E-score.

In the case of AGTAATTC, the binding signal came to 0.273 E-score.

As for TGTAGTAA, the binding signal was found to be 0.286 E-score.

On to GCTTATAA, for which the binding signal was 0.101 E-score.

For CGATATAG, the binding signal was 0.238 E-score.

For the sequence AAGTTAAG, the binding signal worked out at -0.104 E-score.

With CCAGGTCA, the binding signal is -0.0861 E-score.

Turning to ATATTTTG, the binding signal was 0.237 E-score.

Take CAAAATAG: the binding signal was found to be 0.333 E-score.

For CAGTTGAC, the binding signal is 0.0118 E-score.

For the sequence GTGTTGTA, the binding signal is 0.158 E-score.

As to CTTATATC, the binding signal came out at 0.117 E-score.

Turning to AATTTACG, the binding signal is 0.338 E-score.

Consider AAGTGGCC, for which the binding signal came out at -0.135 E-score.

For the sequence ATACCACG, the binding signal is 0.0833 E-score.

As for AATCTGTG, the binding signal is -0.0756 E-score.

Turning to GAAACTCC, the binding signal was 0.0382 E-score.

For the sequence AATATGTC, the binding signal is 0.135 E-score.

Regarding GATATAAA, the binding signal came out at 0.34 E-score.

As for GCGTAGAC, the binding signal came out at -0.111 E-score.

ATAACTAG: the binding signal was 0.232 E-score.

Consider GCTCGAGC, for which the binding signal worked out at -0.176 E-score.

As to ATTTGGAA, the binding signal turned out to be 0.102 E-score.

ATTGCGCC: the binding signal was -0.134 E-score.

Turning to AAGAACTT, the binding signal was -0.176 E-score.

In the case of ACTAAATC, the binding signal is 0.35 E-score.

AAGGTCTA: the binding signal is -0.133 E-score.

With GGCAAGAA, the binding signal is -0.058 E-score.

For GGAGGAAC, the binding signal turned out to be -0.069 E-score.

As to CGGTGCAG, the binding signal was -0.0983 E-score.

For the sequence AAACATAT, the binding signal came out at 0.276 E-score.

On to GATACATA, for which the binding signal is 0.377 E-score.

As for GGTAGCGA, the binding signal was 0.0646 E-score.

On to AAAGTCTC, for which the binding signal is 0.0451 E-score.

On to CTATTGGC, for which the binding signal was -0.0724 E-score.

For ATTCCGGC, the binding signal amounted to 0.0407 E-score.

With ATATGGTA, the binding signal was 0.331 E-score.

In the case of ACTCAAGA, the binding signal was -0.0762 E-score.

TTACGTAA: the binding signal was 0.261 E-score.

For AGGACCGG, the binding signal worked out at -0.171 E-score.

With CCTAGAAA, the binding signal came to 0.16 E-score.

For the sequence ACGTGGCA, the binding signal is -0.0377 E-score.

In the case of AGTATCGA, the binding signal was 0.174 E-score.

Turning to ACATATGA, the binding signal was determined as 0.00179 E-score.

As to ACAAATAC, the binding signal was 0.266 E-score.

In the case of AACTAGGG, the binding signal came to -0.0014 E-score.

For the sequence GAATAGAA, the binding signal is 0.209 E-score.

As to CTATCTTC, the binding signal turned out to be 0.105 E-score.

With TAAAAAAA, the binding signal worked out at 0.328 E-score.

As to CAGCATGA, the binding signal was determined as -0.0331 E-score.

In the case of ATCCGTCC, the binding signal was -0.186 E-score.

Consider ATTACTGC, for which the binding signal worked out at 0.11 E-score.

Regarding AGTCAGCA, the binding signal stood at -0.0559 E-score.

Take ATAGAAAC: the binding signal came out at 0.326 E-score.

CAATGTTA: the binding signal was 0.195 E-score.

As for GGGTAGAA, the binding signal was 0.384 E-score.

For the sequence ACATCGAA, the binding signal was 0.0242 E-score.

For the sequence GTACCAAC, the binding signal came to 0.0505 E-score.

For the sequence AAGAGAGA, the binding signal is -0.188 E-score.

Consider ATTCTACC, for which the binding signal was 0.467 E-score.

Turning to ATAAGAAT, the binding signal was 0.215 E-score.

As for ACACTACA, the binding signal stood at 0.294 E-score.

In the case of AATTAGAA, the binding signal was 0.202 E-score.

On to CAACTAGC, for which the binding signal stood at 0.214 E-score.

Turning to ATTATTAA, the binding signal is 0.199 E-score.

Take CTAGTATA: the binding signal was determined as 0.37 E-score.

For the sequence CATATGGA, the binding signal stood at 0.0214 E-score.

With AACAATGA, the binding signal was 0.0026 E-score.

AATACTCG: the binding signal was 0.0344 E-score.

For AACTACCC, the binding signal was 0.338 E-score.

On to GTCGGTTA, for which the binding signal worked out at 0.00256 E-score.

As to GAAACTAC, the binding signal worked out at 0.46 E-score.

Consider CTATAGTA, for which the binding signal came to 0.371 E-score.

On to TATGCCCA, for which the binding signal came to -0.134 E-score.

Take CATATAGA: the binding signal was determined as 0.144 E-score.

Regarding AATTCTAA, the binding signal stood at 0.286 E-score.
